Yeast superoxide = lowers age-related superoxide in aged yeast cells | S. cerevisiae aged cells, superoxide DHE fluorescence; hits give low values | 330,000 compounds, 0.18% hits | superoxide response (% of plate mean), % at 10 µM;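 active = superoxide response under a set limit, about three screen SD below normal, cut at about 65% in these data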;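 note: yeast aged for seven days with compound at 30 °C before DHE staining; 100% = average MFI of all compound-treated wells on the plate with controls excluded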
tim23-1 inh = inhibits growth of tim23-1 mutant yeast; inhibition, % at 20 µM; S. cerevisiae tim23-1 growth, BacTiter-Glo luminescence, 24 h; 330,000 compounds, 1.3% hits; AID 463212;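 active = growth inhibition of the mutant yeast at or above 50%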;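 note: temperature-sensitive mutant grown at 25 °C; plate controls were DMSO-treated mutant yeast for no effect and medium wells lacking yeast for full effect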
TIM10 inh = TIM10 yeast growth inhibition. S. cerevisiae TIM10 strain growth, BacTiter-Glo luminescence, 24 h. 330,000 compounds, 1.4% hits. inhibition, % at 10 µM;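 active = inhibition of 40% or more at the single tested concentration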;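 note: wild-type TIM10 isogenic control strain grown at permissive 25 °C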
NLRP3 yeast inh = inhibitors of NALP3 inflammasome in yeast; Yeast reconstituted NLRP3/ASC/caspase-1, beta-gal luminescence, 24 h; AID 2825; inhibition, % at 10 µM; 330,000 compounds, 0.39% hits;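 active = inhibition of 50% or more; inactive = inhibition below 50%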;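 note: plate controls were induced DMSO wells for no effect and uninduced yeast grown without galactose for full effect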
tim10-1 inh = growth inhibitors of tim10-1 mutant yeast. S. cerevisiae tim10-1 ts strain growth, BacTiter-Glo, 24 h. inhibition, % at 20 µM. 330,000 compounds, 2.2% hits. AID 463190;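 active = inhibition of at least 40%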;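 note: mutant grown at 25 °C; 0% = DMSO wells with yeast and 100% = wells holding no yeast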
TIM10 conf = confirmation of TIM10 yeast growth inhibitors; 4,600 compounds, 63% hits; inhibition, % at 10 µM; shares compounds with TIM10 inh; S. cerevisiae tim10 strain growth, BacTiter-Glo luminescence, 24 h;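 active = inhibition of yeast growth at or above a set limit in either of two replicates at 10 µM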;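 note: this counterscreen used the strain with wild-type TIM10; 0% = yeast with DMSO and 100% = medium wells lacking yeast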
Starred values were filed as active, the others as inactive; nt = no result given. Sampled rows, rich in hits. Any-hit rate of the full collection: about 3.8%.

SMILES	Yeast superoxide	tim23-1 inh	TIM10 inh	NLRP3 yeast inh	tim10-1 inh	TIM10 conf
COc1ccc(N2CCN(C(=O)Cc3ccc(OC)c(OC)c3)CC2)cc1	109	13	3	10	10	nt
C[C@H]1NC(=O)[C@@]2(C)[C@@H](c3ccccc3)[C@H]3COc4ccccc4[C@@H]3N2C1=O	79	-1	-6	3	1	nt
CCOC(=O)c1cnn(-c2ccc(NS(=O)(=O)c3ccc(Cl)cc3)cc2)c1C(F)(F)F	94	28	52*	14	27	6
CCOC(=O)Cc1c(C)c2ccc(N(CC)CC)cc2oc1=O	82	33	16	13	30	nt
COC(=O)C1CCN(C(=O)Cn2nnc(-c3ccccc3)n2)CC1	89	-5	0	28	-7	nt
CC(C)Cn1c(SCC(N)=O)nnc1-c1cccc(S(=O)(=O)N2CCOCC2)c1	92	1	58*	11	-16	-6
CC(=O)c1ccc(OC(=O)N(c2ccccc2)c2ccccc2)cc1	92	39	63*	15	25	9
O=C(O)c1ccc(-n2cccc2/C=C2/SC(=O)N(CC(=O)N3CCCC3)C2=O)cc1	87	11	1	13	15	nt
COc1ccc(NC(=O)c2cc3n(n2)C(C(F)(F)F)CC(c2ccc4c(c2)OCO4)N3)cc1OC (stereo unspecified)	97	34	41*	13	38	35*
O=C(C1CCC(Cn2c(=S)[nH]c3ccccc3c2=O)CC1)N1CCN(c2ccccc2)CC1 (stereo unspecified)	93	31	46*	7	26	37*
Cc1sc2nc(CSCC(=O)Nc3ccc(C(=O)N(C)C)cc3)[nH]c(=O)c2c1C	100	6	3	1	10	nt
CN(c1ccc(OCC(=O)N2CCN(c3ccc(F)cc3)CC2)cc1)S(=O)(=O)c1cccs1	112	24	27	15	7	nt
COc1ccc(OCCC(=O)Nc2cc3c(cc2C(=O)O)OCCCO3)cc1	nt	0	7	17	-7	nt
CN(C)CCNC(=O)C12CC3(C)CC(C)(CC(C)(C3)C1)C2	111	3	-1	5	5	nt
CCNC(=S)N/N=C/c1cn(Cc2ccc(F)cc2)c2ccccc12	94	40	43*	20	32	51*
CNC(=O)c1ccccc1-c1cn(C)c2ccccc2c1=O	102	15	13	4	0	nt
Cc1ccc(C)c(NC(=S)N/N=C/C(C)c2ccccc2)c1 (stereo unspecified)	105	26	49*	14	38	26
O=C(NCCCN1CCCC1=O)c1c(O)nc2ccccn2c1=O	86	-5	-4	-6	-15	nt
O=C(CSc1nncs1)Nc1ccc2[nH]c(=O)[nH]c2c1	108	5	6	19	0	nt
COc1ccc(/C=N/NC(=S)N[C@H]2CC3CCC2C3)cc1 (stereo partly specified)	107	29	47*	19	29	36*
CCN(C(=O)c1cc2cccc(OC)c2oc1=O)c1ccccc1	109	18	-8	14	19	nt
CCN(CC)S(=O)(=O)c1ccc(NC(=O)C2COc3ccccc3O2)cc1 (stereo unspecified)	107	36	40*	-3	39	35*
CN(C(=O)c1cnc(N2CCN(c3ncccn3)CC2)c2ccccc12)c1ccc(Cl)cc1	92	11	52*	-1	38	28*
CC(=O)c1c(C)[nH]c(C(=O)OCC(=O)N2CC(=O)Nc3ccccc32)c1C	89	9	-2	16	-4	nt
Cc1ccc(-c2csc(NC(=O)C3=NN(c4ccccc4)C(=O)CC3)n2)cc1	119	34	40*	10	33	33*
SMILES	Yeast superoxide	tim23-1 inh	TIM10 inh	NLRP3 yeast inh	tim10-1 inh	TIM10 conf
S=C(Nc1cccc(Cl)c1)NC1CCCCC1	98	16	14	28	26	nt
Cc1ccc(OC(=O)c2ccc(C)c([N+](=O)[O-])c2)cn1	95	7	-1	19	8	nt
Cc1[nH]c2ccccc2c1CCNC(=O)c1ccc2c(c1[N+](=O)[O-])C(=O)c1ccccc1C2=O	149	37	45*	24	31	14
c1ccc(CNc2nc(CN3CCOCC3)nc3scc(-c4ccccc4)c23)cc1	94	46	36	19	25	nt
Cc1ccc(C(=O)NC(C)C2CC3CCC2C3)cc1 (stereo unspecified)	82	26	-2	24	-3	nt
CCNC(=S)N=Nc1c(O)[nH]c2ccc(C(C)C)cc12	96	35	41*	26	32	-20
C=CCOc1ccccc1/C=c1\sc2nc(-c3oc4ccccc4c3C)nn2c1=O	103	25	1	1	23	nt
O=C(Nc1nc(-c2cccs2)cs1)c1ccc([N+](=O)[O-])o1	113	45	63*	17	12	87*
CCc1cc(-c2n[nH]c(=S)n2C(C)c2ccccc2)cs1 (stereo unspecified)	107	40	41*	0	26	20
Cn1c(=O)c2c(nc(NN=C3CCCCC3)n2C)n(C)c1=O	99	0	11	9	1	nt
COc1ccc2c(c1OC)C(=O)N1c3ccccc3C(=O)N(c3ccccc3)C21 (stereo unspecified)	98	15	-12	10	28	nt
COc1ccccc1CNC(=O)c1ccc2nc(N3CCOCC3)sc2c1	110	7	-9	8	-2	nt
COCCNC(=S)N/N=C/c1c2ccccc2cc2ccccc12	101	35	41*	18	28	37*
COc1cc(-c2nnc(COC(=O)c3nn(CC(C)C)c(=O)c4ccccc34)o2)cc(OC)c1OC	98	11	5	19	19	nt
Cc1cccc(NC(=O)c2ccc([N+](=O)[O-])o2)n1	101	-18	60*	3	5	-26
CC1CCN(C(=S)c2cn(Cc3ccc(F)cc3)c3ccccc23)CC1	99	27	55*	20	36	38*
COc1ccc2[nH]c3c(c2c1)CCNC3c1ccc([N+](=O)[O-])o1 (stereo unspecified)	86	12	41*	15	-43	54*
CC12CCC(C(=O)N(CSC(=S)N/N=C\c3ccccc3)C1=O)C2(C)C (stereo unspecified)	125	5	58*	22	36	50*
Nc1cc(OC(=O)c2cccs2)nn1S(=O)(=O)c1ccccc1	89	15	55*	0	37	1
O=C(Cc1ccsc1)Nc1ccc2c(c1)OCO2	114	1	17	24	-22	nt
COc1ccc(-n2c(C)cc(C(=O)CN3CCCCC3)c2C)cc1	97	1	2	20	14	nt
CN(c1ccccc1)S(=O)(=O)c1ccc(NC(=S)NC(=O)C2CC2)cc1	105	34	41*	-4	32	-3
CC(=O)Nc1ccc(S(=O)(=O)NCC2(N3CCOCC3)CCCCC2)cc1	nt	1	14	20	17	nt
C#CCOCCOCCOCCNc1nc(N2CCN(C(=O)[C@H](CCCCN)n3cc([C@@H](N)CO)nn3)CC2)nc(N2CCN(C(=O)[C@H](Cc3cc4ccccc4[nH]3)n3cc([C@@H](N)CC(C)C)nn3)CC2)n1	104	-6	94*	11	-19	1

Source: PubChem BioAssay (several laboratories)
